# Assay outcomes deposited in PubChem by The Scripps Research Institute Molecular Screening Center.
# Only some compounds are listed: those with a hit (about 2.4% of all), similar ones and a draw of the others.
# CHRM1 antagonist = antagonists of human M1 muscarinic receptor | 360,000 tested, 1.3% active | inhibition, % at 3 µM | CHO-K1 hM1, Fluo-8 calcium fluorescence, ACh EC80 antagonist | P11229;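 active = percent inhibition above its own plate's cutoff, namely the mean of that plate's compound wells plus 3 SD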;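 note: peak over basal fluorescence ratio during 140 s after agonist addition; 0% = ACh EC80 plus DMSO and 100% = DMSO alone without agonist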
# M1 PAM parental = M1 PAM counterscreen hit in parental CHO-K1 cells; activation, % at 3 µM; ATP EC20, Fluo-8 calcium fluorescence; 0% at ATP EC20, 100% at ATP max; 360,000 tested, 0.02% active;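 active = activation above the run cutoff, the mean activation of all test compounds plus 3 SD, cut at about 40% in these data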;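 note: peak over basal fluorescence ratio in a 140 s read after ATP addition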
# M1 PAM = human CHRM1 positive allosteric modulation. 360,000 tested, 0.088% active. activation, % at 3 µM. CHO-K1 hM1, Fluo-8 calcium fluorescence, ACh EC20; 0% = ACh EC20, 100% = maximal ACh. AID 588819; in the data active = activation above about 19%, passing the limit was not always enough
# M1 ag parental = M1 agonist counterscreen hit in parental CHO-K1 cells; Fluo-8 calcium fluorescence; scaled to maximal ATP response, vehicle zero; activation, % at 3 µM; 360,000 tested, 0.48% active; AID 602248; in the data active = activation above about 15%;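 note: untransfected CHO-K1 host cells lacking M1 receptor as counterscreen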
# CHO-K1 Ca antag = nonselective inhibitor or artifact in parental CHO-K1 cells; ATP-induced calcium, Fluo-8 fluorescence; inhibition, % at 3 µM; 360,000 tested, 0.6% active;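 active = inhibition above a per-plate cutoff, the plate's mean sample inhibition plus 3 SD, cut at about 24% in these data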;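 note: 0% = DMSO plus EC80 ATP and 100% = DMSO alone without ATP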
# CHRM1 agonist = human M1 muscarinic receptor agonism. AID 588814. activation, % at 3 µM. 360,000 tested, 0.33% active. P11229. CHO-K1 hM1, Fluo-8 calcium fluorescence, agonist mode; 0% DMSO, 100% acetylcholine EC100;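 active = activation above the run's mean compound activation plus 3 SD, cut at about 16% in these data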;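 note: peak over basal fluorescence ratio within a 140 s kinetic read after compound addition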
# * hit, by the source's call; . = no result shown.
SMILES,CHRM1 antagonist,M1 PAM parental,M1 PAM,M1 ag parental,CHO-K1 Ca antag,CHRM1 agonist
Cc1ccccc1Cn1nc(C)c(NC(=O)c2cc(CC(C)C)on2)c1C,1,8,-4,5,-6,-5
O=C(Cn1ccccc1=S)c1ccc(Cl)c(Cl)c1,-6,24,8,2,-16,-6
Cc1sc2cc(-c3cccc([N+](=O)[O-])c3)c(-c3cccc([N+](=O)[O-])c3)c[n+]2c1C,32*,11,-22,0,-6,-10
CC1(c2cccc3ccccc23)OC(=O)c2ccccc21 (stereo not drawn),-9,3,6,0,-8,-3
O=C(/C(=C/O)N=Nc1ccccc1)c1ccncc1,4,-2,-3,23*,-7,-2
CCc1ccc(Nc2nnc(SCC(=O)NCCN3C(=O)CSC3=O)s2)cc1,-1,11,3,1,-5,-9
Cc1ccc(S(=O)(=O)NCC(=O)NNC(=O)c2ccccc2Cl)cc1C,-3,16,5,1,-16,-5
COc1cc(Br)c(C2C(C#N)=C(N)Oc3n[nH]c(-c4cccnc4)c32)cc1OC (stereo not drawn),4,9,3,1,-12,0
COc1ccc(-c2cnnc(N/N=C/c3ccc(O)c(OC)c3)n2)cc1,2,-11,-5,1,35*,-1
COc1ccccc1NC(=O)CSc1nnc2ccccn12,-12,11,25*,0,-13,6
C[N+]1(CCn2ccc3ccccc32)CCCCC1,42*,-6,-38,0,-14,-16
CC[n+]1c(/C=C/c2cc([N+](=O)[O-])ccc2O)ccc2ccccc21,20,-6,-18,0,24*,-9
Cc1ccc(NC(=O)C2(C)CCN2Cc2csc3ccccc23)cc1 (stereo not drawn),45*,15,-29,0,-4,-9
O=C(COc1ccc(Br)cc1)Nc1ccccc1C(=O)NC1CC1,-1,16,2,2,-9,-4
